# Results from PubChem BioAssay (NCATS).
# Results filed as inconclusive are left out. A number with no mark means an inactive call. The source made the active and inactive calls. The call rests on the fitted dose curve.
# Test: Primary qHTS for inhibitors of SARS-S pseudo-typed particle cell entry (AID 1479145); further: nearly all actives have a fitted effect of over 45% in size
# Conditions: SARS-S pseudotyped particle cell entry, luciferase reporter; series mostly up to 57.1 µM; activity change, negative = inhibition: at the top concentration
# On the % scale 0 is the no-effect control and ±100 the full control effect.
Compound,outcome,"activity change, negative = inhibition"
CC(=O)c1ccc(S(=O)(=O)NC(=O)NC2CCCCC2)cc1,inactive,
COCCCOc1ccnc(CS(=O)c2nc3ccccc3[nH]2)c1C (configuration not stated),inactive,
O=C(c1ccccc1)c1ccccc1,,-19.7%
Cc1ccc(C(=O)C(=O)O)cc1C,,-5.35%
CC[N+](CC)(CCNC(=O)C(=O)NCC[N+](CC)(CC)Cc1ccccc1Cl)Cc1ccccc1Cl,,-23.6%
CC[C@H](C)[C@H](N)C(=O)O,,1.61%
COC(=O)C(c1ccccc1)C1CCCCN1 (configuration not stated),,-8.4%
O=C(COCCOCCOCC(=O)Nc1c(I)cc(I)c(C(=O)O)c1I)Nc1c(I)cc(I)c(C(=O)O)c1I,,-1.3%
CC(=O)OCC(=O)[C@@]1(O)CC[C@H]2[C@@H]3CCC4=CC(=O)CC[C@]4(C)[C@H]3C(=O)C[C@@]21C,,-4.54%
Nc1ccn([C@@H]2CS[C@H](CO)O2)c(=O)n1,,-31.4% [at 114 µM]
CC(C)(C)C(=O)Oc1ccc(S(=O)(=O)Nc2ccccc2C(=O)NCC(=O)O)cc1,inactive,
NCCNCCNCCN,,-13%
NS(=O)(=O)c1cc(C(=O)O)cc(N2CCCC2)c1Oc1ccccc1,inactive,
Nc1nc(=O)n([C@@H]2CS[C@H](CO)O2)cc1F,,3.67%
C[C@]12C=CC(=O)C=C1CC[C@@H]1[C@@H]2C(=O)C[C@@]2(C)[C@H]1CC[C@]2(O)C(=O)CO,,0.788%
CC(C)=CCC/C(C)=C/CO,inactive,
CC(=O)Nc1ccc(OC(=O)c2ccccc2OC(C)=O)cc1,,-19.4%
C[C@@H]1C[C@H]2[C@@H]3C[C@H](F)C4=CC(=O)C=C[C@]4(C)[C@@]3(F)[C@@H](O)C[C@]2(C)[C@@]1(O)C(=O)CO,inactive,
C[N+](C)(CCOc1ccccc1)Cc1cccs1,,-26.9%

# Test: Primary qHTS for Huh7 cytotoxicity: counterscreen for inhibitors of MERS-S pseudotyped particle cell entry (AID 1479147)
# Conditions: cell viability read-out; series mostly up to 57.1 µM; activity change, negative = cytotoxicity: at the top concentration
Compound,outcome,"activity change, negative = cytotoxicity"
Nc1ccc(S(N)(=O)=O)cc1,inactive,
Cc1cc(C)c(NC(=O)CN(CC(=O)O)CC(=O)O)c(C)c1Br,,1.42%
COc1cc2c3cc1Oc1cc(ccc1O)C[C@@H]1c4c(cc(OC)c(O)c4Oc4ccc(cc4)C[C@@H]3N(C)CC2)CC[N+]1(C)C,,-16.7%
CN1[C@@H]2CC(OC(=O)[C@H](CO)c3ccccc3)C[C@H]1[C@@H]1O[C@@H]12 (some centres not stated),inactive,
CC(C)(C)NCC(O)COc1ccccc1OCC1CCCO1 (configuration not stated),,-3.5%
CC(=O)CC(c1ccc([N+](=O)[O-])cc1)c1c(O)c2ccccc2oc1=O (configuration not stated),,1.75%
CCC(Cc1c(I)cc(I)c(N)c1I)C(=O)O (configuration not stated),inactive,
CCCCCCCCCCCCCCCCCC(=O)O,,1.03%
CCc1cc(C(N)=S)ccn1,inactive,
CC1CCc2c(N3CCC(O)CC3)c(F)cc3c(=O)c(C(=O)O)cn1c23 (configuration not stated),inactive,
O=C(CO)[C@@H](O)[C@H](O)[C@@H](O)CO,,-5.5%
CC(=O)OCC1=C(C(=O)O)N2C(=O)[C@@H](NC(=O)Cc3cccs3)[C@H]2SC1,,-10.6%
COc1ccc(O)cc1,inactive,
CC(=O)NC[C@H]1CN(c2ccc(N3CCOCC3)c(F)c2)C(=O)O1,inactive,
CC1CC(OC(=O)c2ccccc2O)CC(C)(C)C1 (configuration not stated),inactive,
CC(=O)NCc1c(I)c(NC(C)=O)c(I)c(C(=O)O)c1I,inactive,
CN1C(CSCC(F)(F)F)Nc2cc(Cl)c(S(N)(=O)=O)cc2S1(=O)=O (configuration not stated),inactive,
O=C(Oc1ccccc1C(=O)O)c1ccccc1O,inactive,
OC[C@H]1O[C@@H](n2cnc3c2NC=NC[C@H]3O)C[C@@H]1O,inactive,

Compound,outcome,"activity change, negative = cytotoxicity"
CC(=O)c1ccc(S(=O)(=O)NC(=O)NC2CCCCC2)cc1,,2.38%
COCCCOc1ccnc(CS(=O)c2nc3ccccc3[nH]2)c1C (configuration not stated),,-7.98%
O=C(c1ccccc1)c1ccccc1,,1.86%
Cc1ccc(C(=O)C(=O)O)cc1C,inactive,
CC[N+](CC)(CCNC(=O)C(=O)NCC[N+](CC)(CC)Cc1ccccc1Cl)Cc1ccccc1Cl,inactive,
CC[C@H](C)[C@H](N)C(=O)O,inactive,
COC(=O)C(c1ccccc1)C1CCCCN1 (configuration not stated),,-8.09%
O=C(COCCOCCOCC(=O)Nc1c(I)cc(I)c(C(=O)O)c1I)Nc1c(I)cc(I)c(C(=O)O)c1I,inactive,
CC(=O)OCC(=O)[C@@]1(O)CC[C@H]2[C@@H]3CCC4=CC(=O)CC[C@]4(C)[C@H]3C(=O)C[C@@]21C,inactive,
Nc1ccn([C@@H]2CS[C@H](CO)O2)c(=O)n1,inactive [at 114 µM],
CC(C)(C)C(=O)Oc1ccc(S(=O)(=O)Nc2ccccc2C(=O)NCC(=O)O)cc1,,2.46%
NCCNCCNCCN,inactive,
NS(=O)(=O)c1cc(C(=O)O)cc(N2CCCC2)c1Oc1ccccc1,inactive,
Nc1nc(=O)n([C@@H]2CS[C@H](CO)O2)cc1F,inactive,
C[C@]12C=CC(=O)C=C1CC[C@@H]1[C@@H]2C(=O)C[C@@]2(C)[C@H]1CC[C@]2(O)C(=O)CO,,0.176%
CC(C)=CCC/C(C)=C/CO,inactive,
CC(=O)Nc1ccc(OC(=O)c2ccccc2OC(C)=O)cc1,inactive,
C[C@@H]1C[C@H]2[C@@H]3C[C@H](F)C4=CC(=O)C=C[C@]4(C)[C@@]3(F)[C@@H](O)C[C@]2(C)[C@@]1(O)C(=O)CO,inactive,
C[N+](C)(CCOc1ccccc1)Cc1cccs1,,0.296%
